This note sets out measurements from PubChem BioAssay.

Assay [1] in a line: liver-stage malaria parasite growth inhibition, primary screen, cell-based, HepG2, luciferase luminescence, HepG2 viability (AID 624349; in the data active means parasite load remaining mostly below about 12%, no sharp cut-off; inactive means mostly above about 10%;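 further: 100% = mean of DMSO negative control wells on the same plate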). Conditions: P. berghei liver stage in HepG2, luciferase luminescence, concentration not given here; parasite load remaining: stronger effect = lower value; viability: measured here: HepG2 viability without parasites.
The subject of assay [2] is Hepatitis C virus NS3 helicase. Briefly: HCV NS3 helicase inhibitors, primary screen, biochemical, fluorescence polarization, LOPAC1280 library (AID 687035; in the data active means inhibition above about 37%). Conditions: Purified HCV NS3 helicase, Cy5-dT15 ssDNA binding fluorescence polarization; stronger effect = higher value; concentration not given here.
A short description of assay [3]: Cy5 fluorescence quenching or enhancement artefacts, artefact control for HCV NS3 helicase inhibitor project, biochemical, LOPAC1280 (AID 687037). Conditions: Cy5-DNA-NS3h complex fluorescence interference counterscreen.
The nature of assay [4]: Cy5 fluorescence interference with SSB-bound oligo, artefact control for HCV NS3 helicase inhibitor project, biochemical, NIH Clinical Collection, E. coli SSB (AID 743268).
In assay [5] the test system is Hepatitis C virus NS3 helicase. As to the kind of experiment: HCV NS3 helicase inhibitors, primary screen, biochemical, fluorescence polarization, NIH Clinical Collection (AID 743270). As to conditions: NS3 helicase binding to Cy5-dT15 DNA, stronger effect = higher value, concentration not given here.
In assay [6] the target is Single-stranded DNA-binding protein (Escherichia coli (strain K12)) (UniProt P0AGE0). Briefly: E. coli SSB displacement from DNA, counter-screen for HCV NS3 helicase inhibitor project, biochemical, fluorescence polarization, NIH Clinical Collection (AID 743271; in the data active means inhibition above about 28%). As to conditions: stronger effect = higher value, concentration not given here.
A short description of assay [7]: fluorescence interference in NS3h assay format, artefact control for HCV NS3 helicase inhibitor project, biochemical, NIH Clinical Collection (AID 743272).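 Further: HCV NS3 helicase with a Cy5 labelled single stranded DNA probe.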 Conditions: fluorescence interference counterscreen, stronger effect = lower value.
The test system of assay [8] is Neuropilin-2 / VEGF-C interaction (human). As to the kind of experiment: inhibitors of NRP2–VEGF-C binding, biochemical, microplate binding format, z-score (AID 743281). As to conditions: microplate NRP2/VEGF-C binding assay; stronger effect = lower value.
The nature of assay [9]: stimulators of nuclear beta-catenin in C2C12, primary screen, imaging, WNT3A-conditioned medium, mouse C2C12, NPC library (AID 1117326; in the data active means nuclear beta-catenin stimulation mostly above about 4.2%, no sharp cut-off; inactive means mostly below about 10%). Conditions: stronger effect = higher value.
Assay [10] is described as follows: stimulators of insulin release from INS-1E, primary screen, cell-based, 5 mM glucose, NPC library (AID 1117329;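 active means compound raises insulin release from rat beta cells at 5 mM glucose, no numeric limit stated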). Conditions: rat INS-1E insulin secretion, at 10 µM, stronger effect = higher value.
The nature of assay [11]: growth inhibition of GSK3B-pretreated HCT116 cells – cell-based, CellTiter-Glo, 0.2 to 20 µM (AID 1117336;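 active means compounds lowering colon cancer cell viability after pretreatment blocking the GSK3B kinase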). Conditions: HCT116 viability after GSK3B inhibitor, at 20 µM, stronger effect = higher value.
A short description of assay [12]: inhibition of endothelial tube formation, primary screen, imaging, VEGF stimulated, CD31 staining, tube area, NPC library (AID 1117340;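 active means compound that reduces growth-factor-driven endothelial tube area in a mixed cell culture, no cutoff stated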). As to conditions: VEGF-stimulated ADSC/ECFC co-culture, at 10 µM, stronger effect = higher value.
Assay [13] is described as follows: glucagon-like peptide 1 release enhancers, primary assay, NCI-H716 cell line, NPC library (AID 1117341;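 active means compound raises GLP1 secretion from the human gut endocrine cells, with no numeric limit stated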). As to conditions: NCI-H716 cells, at 10 µM, stronger effect = higher value.
Assay [14] is described as follows: HCT116 colon cancer cell growth inhibition, primary screen, CellTiter-Glo luminescence, NPC library (AID 1117342;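 active means compounds that lower survival of HCT116 colon cancer cells in the luminescence readout, no numeric limit stated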). As to conditions: at 20 µM (top of the series).
Assay [15] in a line: CellTiter-Glo luminescent readout of SW480 viability loss, NPC library primary (AID 1117343;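 active means compounds that lower viability of the colon cancer cells in the luminescence readout, with no numeric limit stated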). Conditions: CellTiter-Glo luminescence; at 20 µM (top of the series).
A short description of assay [16]: decreased DLD-1 cellular survival, CellTiter-Glo luminescent readout, NPC compound collection, primary HTS (AID 1117346;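 active means compounds that lower survival of DLD-1 colon cancer cells in the luminescence readout, no cutoff given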). Conditions: DLD-1 viability, CellTiter-Glo luminescence; at 20 µM (top of the series).

Where “and” joins values, the source holds several entries; their conditions need not be identical. Identical values can stand only once. Calls of active or inactive are those of the source. Unless noted, how the calls were made is not given here.

On to `Oc1ccc(C2CNCCc3c2cc(O)c(O)c3Cl)cc1` (configuration not stated), for which the parasite load remaining in [1] was 97.3% (inactive) and 13% (inactive). Further, the viability in assay [1] is 74.7% and 61%. Further, the inhibition in assay [2] is -3% (inactive); in assay [5] it was -1.98% (inactive); in assay [6] it was -7.03% (inactive). The fluorescence ratio (interference) in assay [3] was 0.9 (inactive). Also, the fluorescence ratio is 0.73 (active) in assay [4] and 0.87 (inactive) in assay [7]. The z-score in [8] is 0.0254 (inactive). The nuclear beta-catenin stimulation in assay [9] (at 10 µM) was 1.1% (inactive); in [9] (stimulation, at 2 µM), 7.9%. The insulin secretion stimulation in assay [10] was 5.4% (inactive). Moreover, the viability decrease in assay [11] is 66.2% (active). For the same compound, the tube area decrease in [12] was 42.2% (active). Further, the GLP1 secretion stimulation in assay [13] was 1% (inactive). For the same compound, in [14], the inhibition of viability was 50.2% (active). The viability decrease (inhibition) was 50.9% (active) in [15] and 29.6% (inactive) in assay [16].

On to `COc1ccc(C2CNC(=O)C2)cc1OC1CCCC1` (configuration not stated), for which, in [1], the parasite load remaining is 73.2% (inactive) and 98.7% (inactive) and 48.7% (inactive). Besides, in assay [1], the viability was 91.9% and 79% and 67.5%. The inhibition in [2] is -7% (inactive); in assay [5], 2.77% (inactive); in assay [6] it was -0.1% (inactive). In addition, the fluorescence ratio (interference) in assay [3] is 1 (inactive). Besides, the fluorescence ratio in assay [4] was 1.03 (inactive); in [7], 0.98 (inactive). The z-score in assay [8] is 0.503 (inactive). For the same compound, the nuclear beta-catenin stimulation is -0.2% (inactive) in assay [9] (at 10 µM) and -0.4% in [9] (stimulation, at 2 µM). In addition, the insulin secretion stimulation in [10] was 0.8% (inactive). Besides, in assay [11], the viability decrease was 23.9% (inactive). Further, the tube area decrease in assay [12] was 1.1% (inactive). Moreover, the GLP1 secretion stimulation in assay [13] is 4.4% (inactive). In addition, the inhibition of viability in [14] was 13.6% (inactive). Moreover, the viability decrease (inhibition) in [15] was 88.4% (active); in assay [16], 29.1% (inactive).

Take `CNNCc1ccc(C(=O)NC(C)C)cc1`: the parasite load remaining in assay [1] is 101% (inactive) and 80.5% (inactive) and 21.4% (inactive). For the same compound, the viability in assay [1] is 76.9% and 70.8% and 66.5%. The fluorescence ratio in assay [4] was 1.04 (inactive); in [7], 1.02 (inactive). The values for the inhibition in assay [5] and in assay [6] were 1.19% (inactive) and -0.1% (inactive), respectively. Further, in assay [8], the z-score is -0.83 (inactive). In addition, the nuclear beta-catenin stimulation was -2% (inactive) in [9] (at 10 µM) and 1% in [9] (stimulation, at 2 µM). The insulin secretion stimulation in assay [10] is 0.5% (inactive). Also, the viability decrease in assay [11] is -8.6% (inactive). In addition, the tube area decrease in [12] was 0.7% (inactive). Also, the GLP1 secretion stimulation in [13] is -0.6% (inactive). Moreover, the inhibition of viability in assay [14] was -1.9% (inactive). The viability decrease (inhibition) is 5.8% (active) in [15] and -10.5% (inactive) in assay [16].

Consider `C#C[C@]1(O)CC[C@H]2[C@@H]3[C@H](C)CC4=C(CCC(=O)C4)[C@H]3CC[C@@]21C`, for which the parasite load remaining in [1] is 43.6% (inactive) and 8.38% (inactive). In [1], the viability was 76.2% and 73.5%. The fluorescence ratio in assay [4] and in assay [7] was 0.99 (inactive) in each case. Further, the inhibition in [5] was 0.66% (inactive); in [6] it was 1.18% (inactive). The nuclear beta-catenin stimulation in assay [9] (at 10 µM) is 7.4% (inactive); in assay [9] (stimulation, at 2 µM), 0.8%. The insulin secretion stimulation in assay [10] is -2.8% (inactive). The viability decrease in assay [11] is 45.5% (inactive). Also, the tube area decrease in assay [12] is -5.2% (inactive). For the same compound, the GLP1 secretion stimulation in assay [13] is 4.4% (inactive). Besides, the inhibition of viability in assay [14] was -14.3% (inactive). The viability decrease (inhibition) in assay [15] is 109% (active); in [16] it was 79.8% (active).
